Shown are actives, neighbours in structure and some others; about 6.8% of the full set was active somewhere.
C diff HTS: blocks growth of Clostridium difficile; Clostridium difficile clinical isolate growth, OD600, 24 h; stronger effect = lower value; growth activity, negative = inhibition, % at 16 µg/mL (by protocol); hit rate 0.25% among 86,000; AID 1259249;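 active means mean growth activity at or below -80% and every replicate also at or below -80%; inconclusive means mean at or below -80% but some replicate above -80%; inactive means mean growth activity above -80%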
T cruzi growth-1: blocks T. cruzi growth in NIH3T3 culture. T. cruzi beta-gal in NIH3T3, GalScreen luminescence, 90 h. hit rate 5.9% among 77,000. AID 624255. inhibition, % at 8.34 µM;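 active means mean inhibition above about 93%, with at least 55% of replicates each passing it, limit read from the data, passing the limit was not always enough; inconclusive means only one of those two conditions holds; inactive means neither condition holds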
Pf Dd2 inh: P. falciparum Dd2 growth inhibition; SYBR Green, 72 h; stronger effect = lower value; activity change, % at 10 µM; hit rate 2.3% among 94,000; in the data active means activity change below about -80%; inconclusive means no clear call, values can overlap the other calls
T cruzi growth-2: Trypanosoma cruzi proliferation inhibition; shares compounds with T cruzi growth-1; T. cruzi beta-gal in NIH3T3, GalScreen luminescence, 90 h; inhibition, % at 8.35 µM; hit rate 72% among 5,600; AID 651739;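 active means mean replicate inhibition above about 95% and at least 55% of replicates individually reaching it, limit read from the data; inconclusive means only one of the two criteria is met; inactive means neither criterion is met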
T cruzi growth-3: inhibitors of T. cruzi proliferation. shares compounds with T cruzi growth-1. T. cruzi beta-gal in NIH3T3, GalScreen luminescence, 90 h. inhibition, % at 2.09 µM. hit rate 21% among 5,600. AID 651740;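 active means mean inhibition above about 95%, with at least 55% of replicates also reaching it, limit read from the data; inconclusive means meets just one of the two conditions; inactive means meets neither condition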
3T3 cytotox: kills mouse NIH/3T3 fibroblasts; cytotoxicity (signal decrease), % at 8.35 µM; shares compounds with T cruzi growth-1; hit rate 14% among 5,600; NIH/3T3 viability, CellTiter-Glo ATP luminescence, 90 h;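 active means mean signal decrease across replicates above about 35% based on untreated-well scatter, with enough replicates individually passing, limit read from the data; inconclusive means no rule stated though some were filed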
NIH3T3 tox 2: cytotoxicity in mouse NIH/3T3 fibroblasts. hit rate 56% among 5,600. AID 651744. NIH/3T3 viability, CellTiter-Glo ATP luminescence, 90 h. inhibition, % at 24.9 µM. shares compounds with T cruzi growth-1;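 active means mean loss of cell viability signal at or above a set limit, and enough replicates individually reaching it; inconclusive means meets only the mean limit or only the replicate share; inactive means meets neither condition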
Large screens that a line does not name were inactive (follow-up assays come after a bar, where shown).

CCCNC(=O)Nc1ccc2c(c1)OC[C@@H](C)N(Cc1ccccn1)C[C@@H](C)[C@H](OC)CN(C)C2=O	none (no result: C diff HTS)
C[C@H](CO)N1C[C@H](C)[C@@H](CN(C)CC2CCCCC2)Oc2ccc(NS(=O)(=O)c3ccc(F)cc3)cc2CC1=O	T cruzi growth-1 107.0 | T cruzi growth-2 107.5 | T cruzi growth-3 inactive | 3T3 cytotox inactive | NIH3T3 tox 2 103.9
C[C@@H]1CCCCO[C@@H](CN(C)S(=O)(=O)c2ccc(Cl)cc2)[C@H](C)CN([C@@H](C)CO)C(=O)c2cc(NC(=O)c3ccccc3)ccc2O1	none
C[C@@H]1CN([C@@H](C)CO)S(=O)(=O)c2ccc(-c3ccc(F)cc3)cc2O[C@@H]1CN(C)C(=O)C1CCCCC1	none
CC(=O)N(C)C[C@H]1Oc2cc(Br)ccc2S(=O)(=O)N([C@H](C)CO)C[C@H]1C	none
C[C@@H]1CN([C@H](C)CO)S(=O)(=O)c2ccc(C#CC3CC3)cc2O[C@@H]1CN(C)C(=O)Nc1cc(F)ccc1F	T cruzi growth-1 105 (no result: C diff HTS) | T cruzi growth-2 109 | T cruzi growth-3 inactive | 3T3 cytotox inactive | NIH3T3 tox 2 inactive
CO[C@H]1CN(C)C(=O)c2ccc(NC(=O)C3CCCC3)cc2OC[C@H](C)N(CCC(F)(F)F)C[C@H]1C	none
O=C(C[C@@H]1C=C[C@@H](NC(=O)C2CCOCC2)[C@@H](CO)O1)Nc1ccccc1	none (no result: T cruzi growth-1)
CN1C(=O)c2cc(NC(=O)c3ccccc3)ccc2OC[C@H]2O[C@H](CC(=O)NCC3CC3)CC[C@H]21	none
C[C@@H]1CCCCO[C@@H](CN(C)C(=O)C2CCCCC2)[C@@H](C)CN([C@@H](C)CO)C(=O)c2cc(NS(=O)(=O)c3cn(C)cn3)ccc2O1	none
C[C@@H]1CCCCO[C@@H](CN(C)C(=O)Nc2ccc3c(c2)OCO3)[C@H](C)CN([C@H](C)CO)C(=O)c2cc(NC(=O)NC3CCCCC3)ccc2O1	T cruzi growth-1 inconclusive | T cruzi growth-2 108 | T cruzi growth-3 inactive | 3T3 cytotox inactive | NIH3T3 tox 2 inactive
O=C(NC[C@H]1N[C@H](CO)[C@@H]1c1ccc(C2=CCCCC2)cc1)c1ccc(F)cc1	T cruzi growth-1 96 | T cruzi growth-2 100 | T cruzi growth-3 inactive | 3T3 cytotox inactive | NIH3T3 tox 2 106
COc1ccc(CN(C)C[C@H]2Oc3c(NC(=O)c4ccncc4)cccc3C(=O)N([C@@H](C)CO)C[C@@H]2C)cc1	T cruzi growth-1 100 | T cruzi growth-2 inactive | T cruzi growth-3 inactive | 3T3 cytotox inactive | NIH3T3 tox 2 37
COc1ccc2c3c(n(C)c2c1)[C@@H](CO)N(Cc1ccccc1F)CC31CN(CC2CC2)C1	none (no result: T cruzi growth-1)
Cc1ccc(S(=O)(=O)N(C)C[C@@H]2OCCCC[C@@H](C)Oc3ccc(NS(=O)(=O)c4ccc(F)cc4)cc3C(=O)N([C@@H](C)CO)C[C@@H]2C)cc1	T cruzi growth-1 102 | T cruzi growth-2 105 | T cruzi growth-3 inactive | 3T3 cytotox inactive | NIH3T3 tox 2 inactive
O=C([C@@H]1N[C@@H]2c3ccc(-c4ccccc4F)c(=O)n3C[C@@H]2[C@H]1CO)N1CCCCC1	none
O=C(Nc1ccccc1F)N1CCCCN2[C@H](CO)[C@H](c3ccc(C#Cc4cccnc4)cc3)[C@H]2C1	T cruzi growth-1 101 | T cruzi growth-2 109 | T cruzi growth-3 inactive | 3T3 cytotox inactive | NIH3T3 tox 2 70
COc1cccc(-c2ccc([C@@H]3[C@@H](CO)N4CCCCN(C(=O)c5ccc6c(c5)OCO6)C[C@@H]34)cc2)c1	T cruzi growth-1 inconclusive | T cruzi growth-2 104 | T cruzi growth-3 inactive | 3T3 cytotox inactive | NIH3T3 tox 2 56
COc1ccc(NC(=O)Nc2ccc3c(c2)C(=O)N([C@H](C)CO)C[C@H](C)[C@H](CN(C)Cc2ccc(Cl)c(Cl)c2)OCCCC[C@@H](C)O3)cc1	T cruzi growth-1 121 | T cruzi growth-2 104 | T cruzi growth-3 107 | 3T3 cytotox inactive | NIH3T3 tox 2 inactive
C[C@H](CO)N1C[C@H](C)[C@@H](CN(C)C)Oc2cc(-c3ccncc3)ccc2S1(=O)=O	T cruzi growth-1 106 | T cruzi growth-2 inactive | T cruzi growth-3 inactive | 3T3 cytotox inactive | NIH3T3 tox 2 inconclusive
OC[C@@H]1[C@H](c2ccc(-c3ccc(F)cc3)cc2)[C@H]2CN(CCC(F)(F)F)CCCCN12	none
C[C@@H]1CN([C@H](C)CO)S(=O)(=O)c2ccc(C#Cc3ccncc3)cc2O[C@H]1CN(C)C(=O)Nc1ccc2c(c1)OCO2	none
C[C@@H]1CN([C@H](C)CO)C(=O)c2cc(NS(=O)(=O)c3cn(C)cn3)ccc2O[C@@H](C)CCCCO[C@H]1CN(C)Cc1ccc2c(c1)OCO2	none
